Potency and affinity values are given separately.
Each molecule was assayed on Candida albicans. Conditions: Concentration 32 ug.mL-1; ASSAY_TEST Inhibition of Fungal Growth; detection method Absorption (OD530).
`O=C(Cn1nc2c(N3CCOCC3)nccn2c1=O)N1CCN(c2ccccc2F)CC1` showed an Inhibition of 0.78%.
Work on `Cc1ccccc1Cn1nc2ccc(-c3ccccc3)nn2c1=O` yielded an Inhibition of 0.4%.
For `COc1cccc(Oc2nccn3c(=O)n(CC(=O)NCc4ccc(SC)cc4)nc23)c1`, the Inhibition was 2.58%.
`CCc1ccc(N(Cc2ccccc2C)S(=O)(=O)c2cccn3c(CC)nnc23)cc1` was tested, and the Inhibition was 4.38%.
Work on `CC(C)(C)NC(=O)Cn1nc2n(Cc3cccs3)c(=O)c3sccc3n2c1=O` yielded an Inhibition of -0.71%.
`Cc1ccc(C)c(NC(=O)Cn2nc3c4cc(-c5ccc(C)c(C)c5)nn4ccn3c2=O)c1` was tested, and the Inhibition was -1.76%.
Work on `CCc1nnc2c(S(=O)(=O)N(Cc3cccc(C)c3)c3ccc(C(C)C)cc3)cccn12` yielded an Inhibition of 4.99%.
`COc1ccc(-c2cc3c4nnc(SCC(=O)Nc5cccc(Cl)c5C)n4ccn3n2)cc1` showed an Inhibition of 6.33%.
Molecule `Cc1cc2nn(CC(=O)N3CCCc4ccccc43)c(=O)n2c(Nc2ccc(F)cc2)n1` has an Inhibition of 1.07%.
For `CCOc1ccc(-n2ccn3c(SC(C)C(=O)Nc4ccc(OC)cc4)nnc3c2=O)cc1` (centres undefined), the Inhibition was 4.23%.
Molecule `COc1ccc(-c2cc3c4nn(CC(=O)Nc5ccccc5OC)c(=O)n4ccn3n2)cc1` has an Inhibition of 0.94%.
`Cc1ccc(C)c(CSc2nnc3c(=O)n(-c4ccc(F)c(F)c4)ccn23)c1` gave an Inhibition of 0.45%.
Molecule `CCCCN(CC)c1ccc2nnc(CCc3nc(-c4ccc5c(c4)OCO5)no3)n2n1` has an Inhibition of 3.29%.
`CN(C(=O)Cn1nc2n(Cc3ccco3)c(=O)c3sccc3n2c1=O)c1ccccc1` showed an Inhibition of 2.07%.

Source: ChEMBL document CHEMBL4513146, “CO-ADD screening of Karazin Kharkiv National University (Ukraine) compounds”
